KDM5B inh: blocks human KDM5B histone demethylase activity; Q9UGL1; KDM5B demethylase, FDH-coupled NADH fluorescence (FDH is formaldehyde dehydrogenase); Potency, µM (highest dose often 57.7 µM), actives largely listed as inhibitors; actives 2.6% (n = 220,000); AID 1347165; also: potency is read from the fitted curve at half-maximal effect; 0% is about no effect; nearly all actives have a fitted effect of over 70% in size
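Coupled FDH/NAD⁺ fluorescence readout. KDM5BΔAP 200 nM final; compound titration, 10 min RT preincubation; substrate mix 12.5 µM H3K4me3, 25 µM 2-OG, 50 µM Fe(II), 100 µM ascorbate, 0.25 mM NAD⁺, 0.25 U/mL FDH; ΔRFU over 30 min.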
IP6K1 inhibitor: inhibitors of human IP6K1. IP6K1 kinase, ADP-Glo luminescence, 2 h; hits give low values. activity change, % (series mostly up to about 58 µM). actives 0.81% (n = 140,000). Q92551; in the data active = activity change below about -25%; also: % is scaled to controls: 0 for no effect and ±100 for the full control effect
Target sequence (Q92551 whole entry, looked up): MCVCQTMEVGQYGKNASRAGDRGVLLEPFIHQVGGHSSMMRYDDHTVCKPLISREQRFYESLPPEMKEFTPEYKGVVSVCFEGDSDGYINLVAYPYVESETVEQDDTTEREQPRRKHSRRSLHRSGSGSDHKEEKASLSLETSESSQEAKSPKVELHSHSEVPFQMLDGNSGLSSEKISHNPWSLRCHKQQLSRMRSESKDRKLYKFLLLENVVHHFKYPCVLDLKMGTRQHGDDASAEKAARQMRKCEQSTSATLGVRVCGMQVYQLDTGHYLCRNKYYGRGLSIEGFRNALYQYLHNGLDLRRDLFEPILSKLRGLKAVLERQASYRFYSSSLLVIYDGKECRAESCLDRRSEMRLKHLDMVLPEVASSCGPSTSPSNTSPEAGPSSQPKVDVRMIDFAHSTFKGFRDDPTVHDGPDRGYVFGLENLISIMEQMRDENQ
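ADP-Glo luminescence measures ADP made by human IP6K1 during a 2 h RT reaction with ATP/IP6 (mix at 1.3 mM/130 uM); top library doses 57.5 and 19.1 uM final.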
SNCA expr inh: reduces expression of the alpha-synuclein gene; actives 0.17% (n = 140,000); AID 1671194; HEK-293 SNCA-luciferase knock-in, luminescence, 24 h; Potency, µM (series often up to 57.2 µM), for inactives: at the top dose activity change, negative = inhibition, usual class: inhibitors;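 also: potency is read from the fitted curve at half-maximal effect; plate controls were DMSO cells for no effect and cell-free wells for full effect; nearly all actives have a fitted effect of over 45% in size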
HEK293 viab: counter-screen for SNCA expression inhibitors: cell viability. HEK-293-SNCA-luc viability, GF-AFC fluorescence, 24 h. Potency, µM (highest dose often 57.1 µM), for the others: at the highest dose activity change, negative = cytotoxicity, actives largely listed as cytotoxic. actives 0.12% (n = 150,000);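 also: potency is read from the fitted curve at half-maximal effect; 0% = DMSO-treated cells and -100% = medium-only wells without cells; nearly all actives have a fitted effect of over 30% in size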
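Cytotoxicity counterscreen: after 24 h compound treatment of genome-edited SNCA-luciferase HEK-293 cells, live-cell protease substrate GF-AFC read by fluorescence after 30 min; activity scaled between DMSO (0%) and medium-only (-100%), curves Hill-fitted.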
IP6K1 inh cnf: confirmation of human IP6K1 inhibitors. recombinant IP6K1 kinase, ADP-Glo luminescence, 2 h. Potency, µM (doses to about 49 µM), without a hit: at the highest dose activity change, negative = inhibition, actives largely listed as inhibitors. actives 13% (n = 1,200). AID 1645852. shares compounds with IP6K1 inhibitor; also: potency is read from the fitted curve at half-maximal effect; % is scaled to controls: 0 for no effect and ±100 for the full control effect; nearly all actives have a fitted effect of over 65% in size
Numbers without * were called inactive; i = inactive; ? = inconclusive; . = no result shown; [ ] = dose if it differs, or a comment. Shown are actives, neighbours in structure and some others; about 2.9% of the full set was active somewhere. Unless noted, calls follow the shape of the dose curve; as a rule, active = well fitted curve in the direction sought with a large enough effect; inconclusive = small, poorly fitted or top-dose-only effect, or another doubt; inactive = no such curve, though single readings can be large; an effect the other way counts as inactive or inconclusive.

SMILES	KDM5B inh	IP6K1 inhibitor	SNCA expr inh	HEK293 viab	others
Cn1cnc2cc(-c3ccc(F)cc3)cc(C(=O)NCCc3cnc[nH]3)c21	?	-30.6*	-27.6%[87.6 µM]	-1.7%[87.6 µM]	IP6K1 inh cnf=?
Clc1cc(CNCc2cccs2)cc2c1OCCCO2	i	.	.	.
COc1ccc(-c2c(C(=O)NCc3ccccn3)nc3sccn23)cc1	.	-30.2*	-4.2%	-5.8%	IP6K1 inh cnf=0.8%
CCc1nc(-c2c3n(c(=O)n(Cc4ccccc4F)c2=O)CCCC3)no1	i	0.5	5.4%	7.8%
Cn1nccc1C(=O)N1CCCC(c2nn[nH]n2)C1 (centres undefined)	?	-7.8	3.5%	-4.0%
CNC(=O)c1cc(C2CC2)nc2onc(C3CCCN3C(=O)NC3CCCC3)c12 (centres undefined)	.	8.4	.	.
O=C(c1cccc2cnccc12)N1CCCC2(C=Cc3ccccc3O2)CC1 (centres undefined)	i	7.3	-7.4%	3.0%
CCOc1ccc(CNC(=O)C2CCCN(c3nn4cc(-c5ccc(OC)cc5)nc4s3)C2)cc1 (centres undefined)	i	-36.8*	80.1%	-8.6%	IP6K1 inh cnf=?
CC1=C[C@@H](CNC(=O)c2ccc(F)cc2)[C@H](C(C)C)C[C@H]1Cc1nnc(-c2ccncc2)o1	i	9.1	?	?
COc1cc(F)ccc1-c1nc(N2CCOCC2)cc2c1CN(CC(F)(F)F)C2=O	31.6µM*	7.8	-22.9%[87.6 µM]	9.4%[87.6 µM]
O=C(Nc1noc2ccccc12)c1ccc(F)cc1	i	-48.4*	-74.8%	17.9%	IP6K1 inh cnf=?
CCc1ccc(C(=O)Nc2cc(CN3CCN(C)CC3)cc(C(F)(F)F)c2)cc1C#Cc1cnc2ccnn2c1	.	-39.4*	24.1µM*	?	IP6K1 inh cnf=?
COc1ccccc1Nc1ccnc(N2CCCC(C(=O)NC(C)C)C2)n1 (centres undefined)	.	2.9	22.8%	3.5%[12.5 µM]
COc1ccccc1CC(=O)N1CC[C@@H](NC(=O)c2cnccn2)[C@H](O)C1	?	-30.9*	12.4%	-0.9%	IP6K1 inh cnf=6.3%
COCc1ccc2c(c1)c(OC(C)(C)C(=O)NCC(F)(F)F)nn2Cc1ccccc1	?	-7.5	-14.1%[87.6 µM]	-5.0%[87.6 µM]
Cc1ccc(C(=O)COc2cccn3c(=O)c(-c4cc(C)n(-c5ccccc5)n4)c(C)nc23)cc1	?	5.5	4.7%	-26.1%
COc1cc(S(=O)(=O)N2CCc3c(nc[nH]c3=O)C2)c(OC)cc1C	i	-30.2*	15.8%	0.7%	IP6K1 inh cnf=-4.4%
Cc1nc2cnccn2c1C(=O)NCc1ccc(F)cc1F	.	5.3	.	.
O=C(NCc1ccccc1F)C1CCN(Cc2ccccc2-c2cccnc2)CC1	.	6.8	23.4%	-1.6%
Cc1nc(-c2ccc(OCC(C)C)c(C#N)c2)sc1C(=O)O	.	-49.1*	45.7%[25.6 µM]	5.7%[23.9 µM]	IP6K1 inh cnf=6.51µM*
O=C(N[C@@H]1CCOC[C@H]1Oc1cccc(F)c1)c1cnc2ccccn2c1=O	35.5µM*	-42.4*	2.9%	5.1%	IP6K1 inh cnf=-3.5%
CN1CCC[C@@H]1c1cccnc1	.	-30.9*	26.8%[25.6 µM]	42.8%[23.9 µM]	IP6K1 inh cnf=-7.8%
CN1C(C)(C)CCCC1(C)C	.	-34.8*	9.0%[25.6 µM]	30.1%[23.9 µM]	IP6K1 inh cnf=-2.3%
COc1ccc(-c2ccc(C(=O)Nc3ccc(F)cc3)c(Cl)c2)nn1	.	-11.1	.	.
CCOC(=O)c1cccc(NC(=O)CCCn2nc(C)c3c(C)n(-c4ccccc4)nc3c2=O)c1	i	-99.8*	-10.2%	-1.1%	IP6K1 inh cnf=8.0%
O=C(O)CCCNc1cc(N2CCN(C3CCCCC3)CC2)c2noc3c2c1C(=O)c1ccccc1-3	?	-33.7*	?	?	IP6K1 inh cnf=?
Cc1cc(C)cc(Nc2nc(-c3cccnc3)nc3ccccc23)c1	i	.	.	.
Cc1nc2nc(SCC(=O)NCc3ccccc3)nn2c(C)c1Cc1ccccc1Cl	?	3.8	-9.0%	12.9%
COc1ccc(NC(=O)C2CCN(C(=O)c3ncn4c3COC(c3ccccc3)C4)CC2)cc1 (centres undefined)	i	-30.5*	84.5%	0.5%	IP6K1 inh cnf=-12.6%
